The results in this text go back to the antibiotic and cytotoxicity screens of Wong et al. (2023).

Out of some 39,000 compounds screened, about 1,500 (3.8%) were called active. This is one part of a sample in which actives are shown more often than they occur.

The assay concerns HSkMC (human skeletal muscle cells). Description: cytotoxicity call (relative viability < 0.9). The following applies: 10 µM.
In the case of `C[C@H]1CN([C@@H](C)CO)S(=O)(=O)c2ccc(C#CC3CC3)cc2O[C@H]1CN(C)Cc1ccc(F)cc1`, the cytotoxicity call is “inactive”. The result for `C[C@@H]1CCCCO[C@@H](CN(C)Cc2ccccc2)[C@H](C)CN([C@@H](C)CO)C(=O)c2cc(NC(=O)Cc3ccccc3)ccc2O1` reads “inactive”. Regarding `C[C@H]1CN([C@@H](C)CO)C(=O)c2cccc(NC(=O)Nc3ccc(C(F)(F)F)cc3)c2O[C@@H]1CN(C)C(=O)Nc1ccc(C(F)(F)F)cc1`, the cytotoxicity call is “active”. For `COc1ccc(S(=O)(=O)N(C)C[C@@H]2Oc3ccc(NS(=O)(=O)c4cn(C)cn4)cc3C(=O)N([C@@H](C)CO)C[C@@H]2C)cc1`, the cytotoxicity call is “inactive”. The result for `C=CCNC(=O)[C@H]1[C@@H]2C(=O)O[C@@H](c3ccccc3)[C@@H](c3ccccc3)N2[C@@H](c2ccc(OCCO)cc2)[C@]12C(=O)Nc1ccc(C#CC3=CCCCC3)cc12` reads “inactive”; that for `C[C@H](CO)N1C[C@H](C)[C@H](CN(C)S(=O)(=O)c2ccccc2)Oc2ccc(NC(=O)Cc3ccccc3)cc2C1=O`, “inactive”.

Take `C[C@H]1CN([C@@H](C)CO)C(=O)Cc2cc(NS(=O)(=O)c3cccs3)ccc2O[C@@H]1CN(C)S(=O)(=O)c1cccs1`: the cytotoxicity call was “inactive”.

With `C[C@H]1CCCCO[C@@H](CN(C)Cc2ccc(C(F)(F)F)cc2)[C@@H](C)CN([C@@H](C)CO)C(=O)c2cc(NS(=O)(=O)c3ccc(F)cc3)ccc2O1`, the cytotoxicity call is “inactive”. The result for `C[C@@H]1CN([C@@H](C)CO)C(=O)c2cc(NC(=O)Nc3ccc(C(F)(F)F)cc3)ccc2O[C@@H]1CN(C)Cc1ccc2c(c1)OCO2` reads “active”; that for `C[C@@H]1CN([C@@H](C)CO)C(=O)c2cccc(NC(=O)c3nc4ccccc4s3)c2O[C@H]1CN(C)S(=O)(=O)c1cn(C)cn1`, “inactive”; that for `Cc1ccc(S(=O)(=O)Nc2ccc3c(c2)C(=O)N([C@H](C)CO)C[C@H](C)[C@@H](CN(C)Cc2ccc(Cl)c(Cl)c2)O3)cc1`, “inactive”. The result for `C[C@H](CO)N1C[C@H](C)[C@@H](CN(C)Cc2ccc(C(F)(F)F)cc2)Oc2ccc(NS(=O)(=O)c3ccc(Cl)cc3)cc2C1=O` reads “active”; that for `COc1ccc(NC(=O)N(C)C[C@@H]2Oc3ncc(C#CCN(C)C)cc3C(=O)N([C@H](C)CO)C[C@@H]2C)cc1`, “inactive”; that for `C[C@@H]1CCCCO[C@@H](CN(C)C(=O)Nc2ccccc2)[C@@H](C)CN([C@H](C)CO)C(=O)c2cc(NC(=O)c3ccccc3)ccc2O1`, “inactive”. The result for `C[C@H](CO)N1C[C@H](C)[C@H](CN(C)C(=O)Nc2cccc3ccccc23)Oc2c(NS(=O)(=O)c3ccc(Cl)cc3)cccc2C1=O` reads “inactive”; that for `COc1ccc(CN(C)C[C@H]2OCCCC[C@H](C)Oc3ccc(NS(=O)(=O)c4ccc(OC)cc4)cc3C(=O)N([C@H](C)CO)C[C@@H]2C)cc1`, “inactive”. In the case of `C[C@@H]1CN([C@@H](C)CO)C(=O)c2cc(NC(=O)C3CCCCC3)ccc2O[C@@H](C)CCCCO[C@H]1CN(C)C(=O)Nc1ccccc1`, the cytotoxicity call is “inactive”.

As to `NNC(=O)CCc1ccccc1`, the cytotoxicity call is “inactive”. The result for `CCOC(=O)Cn1cccc2oc(=O)nc1-2` reads “inactive”; that for `C[C@H]1CN([C@@H](C)CO)C(=O)c2cccc(NC(=O)C3CCOCC3)c2O[C@H]1CN(C)Cc1ccccc1`, “inactive”. The result for `O=C(C[C@H]1C[C@@H]2c3cc(NC(=O)c4ccc5c(c4)OCO5)ccc3O[C@@H]2[C@H](CO)O1)NCc1ccc(Oc2ccccc2)cc1` reads “inactive”; that for `C[C@@H]1CCCCO[C@@H](CN(C)Cc2ccc3c(c2)OCO3)[C@@H](C)CN([C@@H](C)CO)C(=O)c2cc(NC(=O)Nc3ccc4c(c3)OCO4)ccc2O1`, “inactive”. The result for `CO[C@@H]1CN(C)C(=O)c2ccc(NC(=O)CC(F)(F)F)cc2OC[C@H](C)N(C(=O)C2CCOCC2)C[C@H]1C` reads “inactive”; that for `COc1cccc(S(=O)(=O)Nc2ccc3c(c2)[C@@H]2C[C@H](CC(=O)NCC(F)(F)F)O[C@H](CO)[C@@H]2O3)c1`, “inactive”.

On to `C[C@H](O)C#Cc1ccc2c(c1)O[C@@H](CN(C)C(=O)Cc1ccccn1)[C@H](C)CN([C@H](C)CO)S2(=O)=O`, for which the cytotoxicity call is “inactive”.

Turning to `C[C@H](CO)N1C[C@H](C)[C@@H](CN(C)Cc2ccc(-c3ccccc3)cc2)Oc2ccc(NS(=O)(=O)c3cccs3)cc2C1=O`, the cytotoxicity call was “inactive”.

As to `CC(=O)OC1CCC2(C)C(CCC3C2CCC2(C)C3CC3OC4(CCC(C)CO4)C(C)C32)C1` (centres undefined), the cytotoxicity call is “inactive”. As to `C=CCNC(=O)[C@@H]1[C@H]2C(=O)O[C@H](c3ccccc3)[C@H](c3ccccc3)N2[C@H](c2ccccc2OCCO)[C@@]12C(=O)Nc1ccc(C#CC3=CCCCC3)cc12`, the cytotoxicity call is “active”. The result for `CCOC(=O)C1=C(C)NC(C)=C(C(=O)OC)C1c1cccc([N+](=O)[O-])c1` (centres undefined) reads “inactive”; that for `CC(C)CC#Cc1ccc2c(c1)O[C@H](CN(C)C(=O)c1ccncc1)[C@H](C)CN([C@@H](C)CO)S2(=O)=O`, “inactive”. Next, `O=C(O)CNC(=O)C(=O)O`: “active”; `CO[C@H]1CN(C)C(=O)c2cc(NC(=O)c3ccccc3)ccc2OC[C@H](C)N(C(=O)CN(C)C)C[C@@H]1C`: “inactive”; `C[C@H](CO)N1C[C@H](C)[C@@H](CN(C)Cc2ccc(Cl)c(Cl)c2)Oc2c(NC(=O)Nc3ccc(C(F)(F)F)cc3)cccc2C1=O`: “active”. The result for `C[C@H](CO)N1C[C@H](C)[C@H](CN(C)Cc2ccc(Cl)c(Cl)c2)Oc2ccc(NC(=O)Nc3ccc(F)cc3)cc2CC1=O` reads “active”; that for `C[C@H](CO)N1C[C@H](C)[C@@H](CN(C)Cc2ccc(Oc3ccccc3)cc2)Oc2ccc(NC(=O)Nc3ccc4c(c3)OCO4)cc2CC1=O`, “active”; that for `O=c1ccoc2cc(O)c([C@H]3O[C@H](CO)[C@@H](O)[C@H](O)[C@@H]3O)c(O)c12`, “inactive”.

Regarding `C[C@@H]1CN([C@@H](C)CO)C(=O)c2cccc(NC(=O)c3nc4ccccc4s3)c2O[C@@H]1CN(C)S(=O)(=O)c1cn(C)cn1`, the cytotoxicity call is “inactive”. The result for `Cc1ccc2c(=O)c3ccccc3n(CCCN)c2c1C` reads “inactive”. Take `C[C@@H]1CCCCO[C@H](CN(C)Cc2ccc3c(c2)OCO3)[C@@H](C)CN([C@@H](C)CO)C(=O)c2cc(NC(=O)Nc3cccc4ccccc34)ccc2O1`: the cytotoxicity call is “inactive”. Next, `O=C(C[C@H]1C[C@H]2c3cc(NS(=O)(=O)c4ccc(F)cc4)ccc3O[C@H]2[C@@H](CO)O1)NC1CCCCC1`: “inactive”; `COc1ccc(NC(=O)Nc2ccc3c(c2)C(=O)N([C@H](C)CO)C[C@H](C)[C@@H](CN(C)Cc2ccc4c(c2)OCO4)OCCCC[C@H](C)O3)cc1`: “inactive”; `CCOc1ccn(-c2ccc(F)cc2)c(=O)c1C(=O)Nc1ccc(Oc2ccnc(N)c2Cl)c(F)c1`: “inactive”.

Take `NCC1(c2cccs2)CCCC1`: the cytotoxicity call was “inactive”. For `C[C@H](CO)N1C[C@H](C)[C@H](CN(C)Cc2ccc(C(F)(F)F)cc2)Oc2ccc(NC(=O)CCCCCC(=O)Nc3ccccc3N)cc2CC1=O`, the cytotoxicity call was “inactive”. As for `CCC(=C(c1ccccc1)c1ccc(OCCN(C)C)cc1)c1ccccc1.O=C(O)CC(O)(CC(=O)O)C(=O)O`, the cytotoxicity call is “inactive”. Next, `CN(C)[C@@H](CN)c1cccn1C`: “inactive”; `C[C@@H]1CN([C@H](C)CO)C(=O)c2cc(NC(=O)Nc3cccc4ccccc34)ccc2O[C@H]1CN(C)Cc1ccccc1`: “inactive”; `Cn1cnc(S(=O)(=O)N2C[C@@H](O)COC[C@@H]3O[C@H](CC(=O)N4CCN(c5ccccc5)CC4)CC[C@H]32)c1`: “inactive”. Next, `CN(C)CC(=O)N[C@H]1CC[C@H](CCNC(=O)C2CC2)O[C@H]1CO`: “inactive”.

`C[C@@H]1CN([C@@H](C)CO)C(=O)c2cc(NC(=O)Nc3cccc4ccccc34)ccc2O[C@H]1CN(C)C(=O)Nc1cccc2ccccc12`: the cytotoxicity call is “inactive”. As for `COc1ccc2c3c(n(c2c1)C)[C@@H](CO)N(C[C@]13CN(Cc2cccc(c2)F)C1)C(=O)C1CCOCC1`, the cytotoxicity call was “active”. Next, `C[C@H]1CN([C@@H](C)CO)C(=O)Cc2cc(NC(=O)Cc3ccccc3)ccc2O[C@@H]1CN(C)S(=O)(=O)c1ccc(F)cc1`: “inactive”; `C[C@H](CO)N1C[C@H](C)[C@H](CN(C)Cc2ccc(Cl)c(Cl)c2)OCCCC[C@H](C)Oc2ccc(NC(=O)Nc3ccc(C(F)(F)F)cc3)cc2C1=O`: “inactive”; `C[C@H]1CN(C(=O)N(C)C)CCN1C(=O)N(C)C`: “inactive”.

For the compound `COc1cccc(S(=O)(=O)N[C@@H]2C=C[C@@H](CC(=O)NC3CCC3)O[C@H]2CO)c1`, the cytotoxicity call is “inactive”.

Turning to `Cn1c(=O)c2c(ncn2CC(=O)O)n(C)c1=O`, the cytotoxicity call was “inactive”. Next, `C[C@@H]1CN([C@H](C)CO)C(=O)Cc2cc(NS(=O)(=O)c3ccccc3)ccc2O[C@H]1CN(C)Cc1ccc(Oc2ccccc2)cc1`: “inactive”; `C[C@H]1CN([C@@H](C)CO)C(=O)Cc2cc(NC(=O)Nc3ccccc3)ccc2O[C@H]1CN(C)S(C)(=O)=O`: “inactive”; `C[C@@H]1CN([C@@H](C)CO)C(=O)c2cc(NC(=O)Nc3ccc(C(F)(F)F)cc3)ccc2O[C@@H]1CN(C)C(=O)Nc1ccc(C(F)(F)F)cc1`: “inactive”.
